Drawing on PubChem BioAssay AID624310 (Broad Institute, 2012), this text covers outcome for 1 compound.

The source made the active and inactive calls.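 Rule for the calls: active = compound lowering absorbance whose fitted half-maximal concentration is at most twice its top valid dose; inconclusive = flat fit with 30 to 70% inhibition, or poor fit; inactive = the rest, including wrong-direction or flat responses.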

This test has as its target Protein disulfide-isomerase (Homo sapiens) (UniProt P07237). The test can be described thus: PDI inhibitors, insulin aggregation turbidity, confirmation, biochemical, absorbance, dry powder samples (AID 624310).

Chain of Protein disulfide-isomerase (Homo sapiens) (P07237 whole entry, looked up): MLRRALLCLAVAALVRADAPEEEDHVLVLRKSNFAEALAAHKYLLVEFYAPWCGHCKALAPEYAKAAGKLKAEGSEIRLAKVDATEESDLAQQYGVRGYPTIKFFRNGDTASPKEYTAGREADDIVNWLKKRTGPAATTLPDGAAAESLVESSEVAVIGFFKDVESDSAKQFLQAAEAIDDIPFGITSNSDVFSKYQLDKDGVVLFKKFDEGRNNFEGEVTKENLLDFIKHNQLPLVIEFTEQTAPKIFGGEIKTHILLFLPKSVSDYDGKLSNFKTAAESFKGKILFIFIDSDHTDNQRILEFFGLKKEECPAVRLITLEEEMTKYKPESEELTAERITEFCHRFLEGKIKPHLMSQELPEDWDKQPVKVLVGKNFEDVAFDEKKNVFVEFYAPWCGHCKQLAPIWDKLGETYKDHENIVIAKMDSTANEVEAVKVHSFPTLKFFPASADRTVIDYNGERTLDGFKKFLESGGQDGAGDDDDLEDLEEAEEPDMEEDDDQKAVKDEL

Turning to `C[C@H]1CN([C@@H](C)CO)C(=O)c2cccc(NS(C)(=O)=O)c2O[C@H]1CN(C)Cc1ccc(Oc2ccccc2)cc1`, the compound was classed as inactive.
